Results taken from PubChem BioAssay AID1159580 (chemical genetic matrix, 2015).
“And” between values parts separate entries of the source, which are not always exact repeats. Identical values can stand only once. Among all 5,500 compounds or so, about 2,000 (36%) were called active. Not shown: some 18% with an inconclusive outcome. Rule as the data show it: active = normalized growth mostly below about 0.91 (no sharp cut-off); inconclusive = no clear call, values can overlap the other calls; inactive = mostly above about 0.92. The list shows a part of the results.

Test: chemical genetic growth profiling, strain panel (AID 1159580);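 also: tested at 20 µM; growth read once vehicle control cultures reached saturation at 30 °C; 1 = growth at the plate median or of vehicle wells; lower values mean less growth of the strain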
Conditions: S. cerevisiae deletion strains, growth OD

Measured: normalized growth

Cc1cc2cc3c(C)cc(=O)oc3c(C)c2o1
inactive: locus YAL013W, strain DEP1, stronger effect = lower value 0.965 | locus YAL021C, strain ccr4, stronger effect = lower value 0.992 | locus YAL026C, strain drs2, stronger effect = lower value 0.949 | locus YAL030W, strain snc1, stronger effect = lower value 1.01 | locus YBL061C, strain skt5, stronger effect = lower value 0.997 | locus YBR009C, strain hhf1, stronger effect = lower value 0.937 | locus YBR021W, strain FUR4, stronger effect = lower value 1 | locus YBR023C, strain chs3, stronger effect = lower value 0.968 | locus YBR171W, strain sec66, stronger effect = lower value 0.959 | locus YBR229C, strain ROT2, stronger effect = lower value 0.967 | locus YBR231C, strain swc5, stronger effect = lower value 0.993 | locus YBR279W, strain paf1, stronger effect = lower value 0.949 | locus YCL011C, strain gbp2, stronger effect = lower value 0.955 | locus YCL016C, strain dcc1, stronger effect = lower value 0.939 | locus YCL029C, strain bik1, stronger effect = lower value 0.958 | locus YCL061C, strain MRC1, stronger effect = lower value 1 | locus YCL069W, strain vba3, stronger effect = lower value 0.955 | locus YCR088W, strain abp1, stronger effect = lower value 0.987 | locus YDL005C, strain med2, stronger effect = lower value 0.993 | locus YDL035C, strain GPR1, stronger effect = lower value 0.92 | locus YDL040C, strain nat1, stronger effect = lower value 1 | locus YDL074C, strain BRE1, stronger effect = lower value 0.832 | locus YDL101C, strain DUN1, stronger effect = lower value 0.933 | locus YDL134C, strain PPH21, stronger effect = lower value 0.951 | locus YDL185W, strain tfp1, stronger effect = lower value 0.958 | locus YDL192W, strain arf1, stronger effect = lower value 0.966 | locus YDR001C, strain nth1, stronger effect = lower value 0.984 | locus YDR069C, strain doa4, stronger effect = lower value 1.02 | locus YDR101C, strain arx1, stronger effect = lower value 0.951 | locus YDR137W, strain rgp1, stronger effect = lower value 1.03 | locus YDR150W, strain NUM1, stronger effect = lower value 0.993 | locus YDR159W, strain sac3, stronger effect = lower value 0.996 | locus YDR162C, strain NBP2, stronger effect = lower value 0.956 | locus YDR297W, strain sur2, stronger effect = lower value 1.01 | locus YDR318W, strain mcm21, stronger effect = lower value 0.94 | locus YDR334W, strain swr1, stronger effect = lower value 1 | locus YDR335W, strain msn5, stronger effect = lower value 1 | locus YDR388W, stronger effect = lower value 0.956 | locus YDR392W, strain spt3, stronger effect = lower value 0.875 | locus YDR502C, strain sam2, stronger effect = lower value 0.957 | locus YEL003W, strain gim4, stronger effect = lower value 0.972 | locus YEL037C, strain rad23, stronger effect = lower value 0.949 | locus YEL061C, strain CIN8 (second series), stronger effect = lower value 0.989 | locus YEL061C, strain CIN8, stronger effect = lower value 0.98 | locus YER015W, strain faa2, stronger effect = lower value 0.981 | locus YER016W, strain bim1, stronger effect = lower value 1 | locus YER110C, stronger effect = lower value 0.969 | locus YER111C, strain swi4, stronger effect = lower value 0.991 | locus YER155C, strain BEM2 (second series), stronger effect = lower value 0.926 | locus YER155C, strain BEM2, stronger effect = lower value 0.982 | locus YER167W, strain BCK2, stronger effect = lower value 0.975 | locus YFR010W, strain ubp6, stronger effect = lower value 0.965 | locus YGL078C, strain dbp3, stronger effect = lower value 0.982 | locus YGL086W, strain mad1, stronger effect = lower value 0.973 | locus YGL167C, strain pmr1, stronger effect = lower value 1.01 | locus YGL173C, strain kem1, stronger effect = lower value 0.997 | locus YGL227W, strain vid30, stronger effect = lower value 0.999 | locus YGL240W, strain doc1, stronger effect = lower value 0.98 | locus YGL248W, strain PDE1, stronger effect = lower value 0.929 | locus YGL253W, strain hxk2, stronger effect = lower value 0.953 | locus YGR078C, strain PAC10, stronger effect = lower value 0.879 | locus YGR135W, strain pre9, stronger effect = lower value 0.905 | locus YGR229C, strain SMI1, stronger effect = lower value 0.867 | locus YGR252W, strain gcn5, stronger effect = lower value 0.917 | locus YHR013C, strain ard1, stronger effect = lower value 0.877 | locus YHR027C, strain rpn1, stronger effect = lower value 1 | locus YHR079C, strain IRE1 (second series), stronger effect = lower value 0.981 | locus YHR079C, strain IRE1, stronger effect = lower value 0.948 | locus YHR094C, strain hxt1, stronger effect = lower value 0.992 | locus YHR129C, strain ARP1, stronger effect = lower value 0.967 | locus YHR142W, strain chs7, stronger effect = lower value 0.944 | locus YHR200W, strain rpn10, stronger effect = lower value 0.941 | locus YIL066C, strain RNR3, stronger effect = lower value 0.918 | locus YIL073C, strain SPO22, stronger effect = lower value 0.888 | locus YIL125W, strain kgd1, stronger effect = lower value 1 | locus YIR030C, strain dcg1, stronger effect = lower value 0.988 | locus YJL092W, strain hpr5, stronger effect = lower value 0.978 | locus YJL095W, strain BCK1 (second series), stronger effect = lower value 0.988 | locus YJL115W, strain asf1, stronger effect = lower value 0.991 | locus YJL129C, strain trk1, stronger effect = lower value 1.02 | locus YJL134W, strain LCB3, stronger effect = lower value 0.977 | locus YJL154C, strain vps35, stronger effect = lower value 0.99 | locus YJL164C, strain tpk1, stronger effect = lower value 0.95 | locus YJL166W, strain qcr8, stronger effect = lower value 0.989 | locus YJL187C, strain SWE1 (second series), stronger effect = lower value 0.91 | locus YJR043C, strain POL32, stronger effect = lower value 0.89 | locus YJR066W, strain TOR1, stronger effect = lower value 0.89 | locus YJR075W, strain HOC1, stronger effect = lower value 0.946
0.752 (active) and 0.891 (inactive): locus YJL095W, strain BCK1, stronger effect = lower value
active: locus YDR195W, strain ref2 1.28 [resistant]
0.908 (active) and 0.94 (inactive): locus YHR030C, strain SLT2, stronger effect = lower value
